# Screening data from PubChem.
# Only some compounds are listed: those with a hit (about 5.4% of all), similar ones and a draw of the others.
# rCAG binder – binds r(CAG) RNA repeats; r(CAG) RNA repeat, TO-PRO-1 dye displacement fluorescence; inhibition, % at 3 µM; actives 1.3% (n = 370,000); AID 651821;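 active = inhibition above the plate cutoff, the mean of all test compounds on that plate plus 3 SD, cut at about 35% in these data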;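 note: higher means more dye released from RNA so lower well fluorescence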
# aDG glyco up – alpha-DG glycosylation activation; Pro5-aDG cells, alpha-DG glycosylation AlphaScreen (IIH6); 0% Pro5, 100% B10-LARGE cell signal; activation, % at 10 µM; actives 0.22% (n = 360,000); AID 624168;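 active = activation of at least 8% versus controls, or a plate z-score of at least 8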;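 note: Pro5 are CHO cells carrying HIG-tagged alpha-DG that lacks glycosylation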
# PHOSPHO1 inh – PHOSPHO1 (human) inhibition; recombinant PHOSPHO1, absorbance phosphatase assay; inhibition, % at 13.3 µM; actives 1.1% (n = 290,000); Q8TCT1; AID 1565; in the data active = inhibition above about 60%
# Target sequence (Q8TCT1 whole entry, looked up): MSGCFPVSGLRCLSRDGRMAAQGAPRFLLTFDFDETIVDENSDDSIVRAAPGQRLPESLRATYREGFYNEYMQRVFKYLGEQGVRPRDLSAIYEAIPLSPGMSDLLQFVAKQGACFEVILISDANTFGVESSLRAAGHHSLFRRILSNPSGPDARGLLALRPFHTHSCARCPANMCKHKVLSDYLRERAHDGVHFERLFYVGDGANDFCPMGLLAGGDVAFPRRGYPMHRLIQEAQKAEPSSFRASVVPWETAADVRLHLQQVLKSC
# APOBEC3A inh – human APOBEC3A DNA deaminase inhibition | P31941 | recombinant A3A, FAM/TAMRA ssDNA deamination fluorescence | inhibition, % at 20 µM | actives 0.41% (n = 330,000);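 active = at least 40% inhibition at 20 µM here, with at most 30% in a related deaminase screen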
# ALR H2O2 inh – inhibitors of human sulfhydryl oxidase ALR; actives 3.8% (n = 290,000); inhibition, % (no concentration beside the values); AID 485317; P55789; purified ALR, DTT oxidation, H2O2 HRP-luminol luminescence;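 active = mean replicate inhibition above about 79%, with every replicate also reaching it, limit read from the data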
# APOBEC3G inh – blocks human APOBEC3G single-stranded DNA deamination. Q9HC16. recombinant A3G, ssDNA deamination FAM/TAMRA fluorescence. inhibition, % at 20 µM. actives 0.28% (n = 330,000);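 active = inhibition of at least 40% at 20 µM, with no more than 30% in the related APOBEC3A deaminase screen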
# Target sequence (Q9HC16 whole entry, looked up): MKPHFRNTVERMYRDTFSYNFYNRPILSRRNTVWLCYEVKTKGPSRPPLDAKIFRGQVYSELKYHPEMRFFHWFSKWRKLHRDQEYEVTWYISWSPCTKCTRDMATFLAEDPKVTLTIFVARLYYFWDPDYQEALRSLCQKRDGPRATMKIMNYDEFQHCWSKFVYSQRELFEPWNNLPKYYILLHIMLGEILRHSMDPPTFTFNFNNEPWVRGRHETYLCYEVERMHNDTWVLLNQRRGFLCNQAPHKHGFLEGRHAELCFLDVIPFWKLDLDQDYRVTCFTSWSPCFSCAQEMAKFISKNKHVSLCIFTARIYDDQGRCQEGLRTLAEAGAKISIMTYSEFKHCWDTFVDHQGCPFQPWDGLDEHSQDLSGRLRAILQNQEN
# Numbers stand for hits; i = inactive; ? = inconclusive; nt = no result given.
SMILES,rCAG binder,aDG glyco up,PHOSPHO1 inh,APOBEC3A inh,ALR H2O2 inh,APOBEC3G inh
FC(F)(F)c1cccc(Cc2noc(CN3CCCC(OCc4ccccn4)C3)n2)c1 (centres undefined),i,i,64,i,nt,i
CCc1ccc(NC(=O)N(CCCN2CCOCC2)Cc2cccs2)cc1,i,i,i,i,i,i
C#CCN1CC(COc2ccccc2)Oc2cccc(Oc3ccc(C(C)C)cc3)c2S1(=O)=O (centres undefined),i,nt,nt,nt,nt,nt
O=C(Nc1ccccc1N1CCOCC1)c1ccccc1NS(=O)(=O)c1ccc(F)cc1,i,i,i,i,i,i
Cc1ccc(S(=O)(=O)N/N=C/c2cc(Br)ccc2O)cc1,i,i,i,i,i,i
Cc1noc(C)c1S(=O)(=O)N(CC(=O)NCc1ccc2c(c1)OCO2)c1ccc(C(C)C)cc1,i,i,i,i,95.2,i
CCN(CC)CCCCN1c2ccccc2Sc2ccccc21,i,i,i,i,99,i
O=C(CCn1c(=O)oc2ccccc21)n1c(=O)oc2ccccc21,i,i,i,i,96.2,i
C#CCN1CC(COCCCC)Oc2cccc(F)c2S1(=O)=O (centres undefined),i,nt,nt,nt,nt,nt
CCOC(=O)/C(=N\Nc1ccccc1Cl)N1CC(C)OC(C)C1 (centres undefined),i,i,i,i,nt,i
CC(C)N(CCC(=O)c1ccc2ccccc2c1)Cc1ccccc1,i,i,nt,i,97,i
O=C1C(=O)c2ccccc2C(O)=C1CCCCl,nt,3.8,i,i,i,i
Cc1cc(C)cc(NC(=O)N2CCC(c3nc4ccc(Cl)cc4[nH]3)CC2)c1,i,nt,nt,nt,nt,nt
O=C(NNC1=C(C(=O)C(F)(F)F)CCC1)c1ccccc1O,i,i,i,i,87,i
O=C(Nc1ccccc1N1CCCC1)C1CC(=O)N(Cc2ccccc2)C1 (centres undefined),i,i,nt,i,97,i
CCC(O)CC(C(=O)NNc1ccccc1)C(=O)NNc1ccccc1 (centres undefined),i,i,i,i,99,i
O=C(c1ccco1)N1N=C(c2cccs2)CC1c1ccc(F)cc1 (centres undefined),i,i,i,i,i,i
CN(C)CCn1c2c(c(SCC(=O)Nc3cccc(C(F)(F)F)c3)nc1=O)CCCC2,i,i,nt,i,98,i
CCN(CC)c1ccc(NC(=O)c2cncc(Br)c2)cc1,i,i,i,i,99,i
Cc1ccc2nc(NC(=O)CSc3nc(=O)n(CCN(C)C)c4c3CCCC4)sc2c1,i,i,nt,i,98,i
CCCCc1c(O)nc(SCC(=O)c2ccccc2)n(-c2ccccc2OC)c1=O,i,i,i,i,99,i
Cc1ccc2[nH]cc(CCNC(=O)Nc3ccccc3)c2c1,i,i,i,i,98,i
CCOC(=O)c1c(NC(=O)COC(=O)CCS(=O)(=O)c2ccc(C)cc2)sc(C)c1C,i,i,i,i,94,i
C=CCc1cc(/C=C/c2nc(O)c([N+](=O)[O-])c(=O)[nH]2)cc(OC)c1O,i,i,i,i,82,i
O=C(NCCN1CCCc2ccccc21)C1CCC(=O)N(CCc2ccccc2)C1 (centres undefined),i,i,i,i,86,i
SMILES,rCAG binder,aDG glyco up,PHOSPHO1 inh,APOBEC3A inh,ALR H2O2 inh,APOBEC3G inh
S=C(SCc1c(Cl)cccc1Cl)N1CCSCC1,i,nt,nt,nt,nt,nt
CCCCc1nc(Cl)c(C#N)c2c1CCCC2,i,i,i,i,i,i
O=c1cc(CO)oc(C(Nc2ccccn2)c2ccccc2Cl)c1O (centres undefined),i,i,i,i,nt,i
CCOc1cc(/C=N/n2c(COc3ccccc3)n[nH]c2=S)ccc1O,i,i,i,i,i,i
CN(CCOc1ccccc1)C(=O)c1cc(S(=O)(=O)N2CCOCC2)c(Cl)cc1Cl,i,i,nt,nt,nt,nt
N#CCC(=O)Nc1ccc(C(=O)NNC(=S)NC2CCCCC2)cc1,i,i,nt,i,94,i
COc1cc(/C=C2\C(=N)N3N=C(S(C)(=O)=O)SC3=NC2=O)ccc1OCCOc1ccc(C)cc1,i,i,i,i,?,i
CN(C)c1ccc(NC(=O)CSc2nnc(-c3cnccn3)n2C)cc1,i,i,i,i,99,i
COc1cc(C=NN2CCCCC2)cc(OC)c1OC,i,i,nt,nt,nt,nt
Cc1oc2c(CN3CCCCC3C)c(O)ccc2c(=O)c1-c1ccccc1 (centres undefined),i,i,i,i,i,i
N#C/C(=C\c1cccc([N+](=O)[O-])c1)C(=O)NCc1cccnc1,i,i,i,i,nt,i
CCCCCCN1CCN(C2CN(Cc3cn(Cc4ccc(C(F)(F)F)cc4)nn3)S(=O)(=O)C2)CC1 (centres undefined),i,nt,nt,nt,nt,nt
O=C(CSC1=NCCS1)N1CCN(c2ccc(Cl)cc2)CC1,i,i,i,i,i,i
O=C(N[C@H](C(=O)N1CCC[C@H]1C(=O)NC1CCCC1)c1ccccc1)c1ccc(Cl)c(Cl)c1,i,nt,nt,nt,nt,nt
Cc1ccc2[nH]c3nc(N/N=C/c4cccc(O)c4)nnc3c2c1,i,i,i,i,i,i
Cc1ccc(S(=O)(=O)NCCOC(=O)Nc2sc(=S)n(C)c2C)cc1,i,i,i,i,i,i
O=C(CCn1c(=S)[nH]c2ccccc2c1=O)NCCCN1CCOCC1,i,i,i,i,i,i
N#Cc1ccc(Cn2ccc3ccc(-c4ccc5ccn(C(=O)C6CCCCC6)c5c4)cc32)cc1,i,nt,nt,nt,nt,nt
CN(C)CCn1c2c(c(SCC(=O)Nc3ccc4c(c3)OCCO4)nc1=O)CCCC2,i,i,nt,i,97,i
c1ccc(-c2cc(N3CCCCCC3)n[nH]2)cc1,i,i,i,i,98,i
Cc1oc(-c2ccccc2)nc1C(=O)OCC(=O)NCc1ccc(Cl)cc1,i,i,nt,i,i,i
CS(=O)(=O)N1CCC[C@]2(CC[C@@H](CCC#N)O2)C1,i,nt,nt,nt,nt,nt
Cc1cc(C(=O)N(C)Cc2ccc(Br)cc2)no1,i,i,85,i,i,i
CN1CCN(c2ccc3c(c2)Oc2ccccc2CN(Cc2cn(Cc4ccccc4C(F)(F)F)nn2)S3(=O)=O)CC1,i,nt,nt,nt,nt,nt
CCn1c(=O)n(CC)c2cc(N)ccc21,i,i,i,i,98,i
SMILES,rCAG binder,aDG glyco up,PHOSPHO1 inh,APOBEC3A inh,ALR H2O2 inh,APOBEC3G inh
O=C(/C=C/c1ccc(O)c(O)c1)c1ccccc1O,i,i,i,i,100,i
O=C(COCc1ccccc1)N1CC[C@H]2[C@H](CCCN2Cc2ccccc2)C1,i,nt,nt,nt,nt,nt
CC[C@H]1OC(=O)[C@H](C)[C@@H](O[C@H]2C[C@@](C)(OC)[C@@H](O)[C@H](C)O2)C(C)[C@@H](O[C@@H]2O[C@H](C)C[C@H](N(C)C)[C@H]2O)[C@](C)(O)C[C@@H](C)CN(C)[C@H](C)[C@@H](O)[C@]1(C)O (some centres undefined),i,nt,nt,nt,nt,nt
Cc1cccc(C)c1NC(=O)c1ccc([N+](=O)[O-])s1,i,i,i,i,nt,i
CC(C)(C)C1=CC=C(C(C)(C)C)C(=O)C1=O,nt,nt,66.8,i,i,i
CC(=O)Oc1cc2oc(=O)cc(C)c2cc1OC(C)=O,i,i,i,i,89,i
COc1cccc(C2Nc3ccccc3NC3=C2C(=O)CC(C)(C)C3)c1 (centres undefined),i,i,i,i,98,i
